Laboratory results reported in PubChem BioAssay AID845 (Columbia University Molecular Screening Center, 2007).
Out of some 94,000 compounds screened, about 390 (0.41%) were called active. This is one part of a sample in which actives are shown more often than they occur.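 The calls were made as follows: active = cell count reduction more than 3 SD above the screen-wide mean (cut at about 70% in these data); inactive = the rest.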

Test: HUVEC cell count loss after compound exposure – imaging, Hoechst nuclear count, IL-1B stimulus, cytotoxicity control for IL-1B NFkB translocation project, primary screen (AID 845);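 also: normalized per plate to untreated control cells as the no-loss baseline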
Conditions: IL-1B stimulated, at 2 µM, stronger effect = higher value

SMILES | cell count reduction
O=c1[nH]n(-c2cccc(Cl)c2)c2ncccc12 | -27.9% (inactive)
COc1ccc(F)cc1S(=O)(=O)Nc1ccc2c(c1)OCO2 | -1.3% (inactive)
O=C(Cc1ccc(S(=O)(=O)N2CCOCC2)s1)NCCC(c1ccccc1)c1ccccc1 | 2.4% (inactive)
O=C(NCc1cccnc1)Nc1ccccc1F | 30.7% (inactive)
O=C(NCC(=O)N(Cc1cccs1)C(C(=O)NC1CCCCC1)c1ccco1)c1cccs1 (stereo unspecified) | 24.1% (inactive)
Cc1cc(=O)n2nc(N3CCCC(C(=O)N4CCN(C)CC4)C3)sc2n1 (stereo unspecified) | 85.7% (active)
O=c1[nH]c(SCc2ccccc2)nnc1-c1ccccc1 | -19.8% (inactive)
O=C(c1ccccc1-c1ccccc1)N1CCOCC1 | -0.4% (inactive)
CCOc1ccc(NC(=O)Nc2cc(C)ccc2OC)cc1 | -41.8% (inactive)
CC(C)(C)c1nc2ccccc2c(=O)n1N1C(=O)c2ccccc2C1=O | -11.3% (inactive)
N=c1oc2ccccc2cc1C(=O)N/N=C/c1ccccc1 | 23.4% (inactive)
O=C(Nc1ccccc1Cl)O/N=C(/c1ccccc1)c1ccccn1 | -21.6% (inactive)
COc1ccc(C)cc1NC(=O)CCS(=O)(=O)c1cccc2nonc12 | 0.3% (inactive)
Cc1ccc(S(=O)(=O)N(c2cccc(C)c2)C2CCS(=O)(=O)C2)cc1 (stereo unspecified) | 5.1% (inactive)
O=C(CN1CCCCCC1)Nc1ccc(Br)cc1Br | 6.4% (inactive)
COC(=O)c1cc(NC(=O)CC2C(=O)NCCN2C(=O)c2ccc(F)cc2)cc(C(=O)OC)c1 (stereo unspecified) | -3.7% (inactive)
CCCC(=O)Nc1nc2ccc(NC(=O)c3cccnc3)cc2s1 | -12.3% (inactive)
COc1cc(/C=N/NC(=O)Nc2ccccc2)ccc1OCCOc1ccccc1C | 70% (active)
COc1ccc(Nc2nc(-c3ccccc3)cs2)cc1 | 3.5% (inactive)
Cc1[nH]n(-c2cccc(Cl)c2)c(=O)c1-c1ccc(Cl)cc1 | -1.3% (inactive)
Cc1cccc(C)c1NC(=O)c1ccc(CN2CCc3ccccc3C2)cc1 | -6.8% (inactive)
CCCC(=O)C1CCN(Cc2ccccc2)CC1 | -26.8% (inactive)
C=CCOc1ccc(Cl)cc1CNCCCN1CCOCC1 | 6.4% (inactive)
CCCCOC(=O)Nc1sc2nc(C)cc(C)c2c1-n1cccc1 | -2.8% (inactive)
COc1ccc(-c2cc(C(=O)n3cnc4ccccc43)c3ccccc3n2)cc1 | -10% (inactive)
Cc1nc2c(-c3ccccc3)c(C)[nH]n2c(=O)c1Cl | 86.7% (active)
